PubChem BioAssay AID1508609 (The Scripps Research Institute Molecular Screening Center, 2020)
Screen size: about 6,700 compounds; fewer than 10 were called active. These entries were drawn from the full list. Values without a mark were called inactive.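 How the source made its calls: active means mean percent activation across replicates above the confirmation screen cutoff of 4.91%; inactive means the rest.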

biological target: G-protein coupled receptor 151 (Homo sapiens) (UniProt Q8TDV0); assay: GPR151 activators, triplicate retest, confirmation, cell-based, PathHunter beta-arrestin, luminescence (AID 1508609); details: GPR151 PathHunter beta-arrestin cells, 90 min, at 11.2 µM, active compounds read high, % of EA-reagent control over plate median
Sequence (Q8TDV0 whole entry, looked up): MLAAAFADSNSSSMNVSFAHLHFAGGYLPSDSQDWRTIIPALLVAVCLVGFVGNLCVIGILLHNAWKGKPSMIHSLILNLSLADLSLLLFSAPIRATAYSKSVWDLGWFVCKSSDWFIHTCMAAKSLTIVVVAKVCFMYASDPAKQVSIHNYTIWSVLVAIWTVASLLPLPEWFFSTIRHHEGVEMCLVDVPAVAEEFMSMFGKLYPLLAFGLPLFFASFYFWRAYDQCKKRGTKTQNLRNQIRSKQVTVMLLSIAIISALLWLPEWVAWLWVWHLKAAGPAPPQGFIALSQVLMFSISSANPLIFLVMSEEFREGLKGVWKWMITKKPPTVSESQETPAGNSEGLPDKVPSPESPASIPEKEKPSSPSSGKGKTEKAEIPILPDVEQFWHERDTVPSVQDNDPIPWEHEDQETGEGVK

SMILES	activation
Cc1nnc(SCC(=O)NCc2ccccc2)s1	-1.41%
CCN(CC)c1nc(Nc2cc(OC)c(OC)c(OC)c2)nc(N2CCOCC2)n1	-0.81%
COc1ccc2c(c1)C=C(CN1CCN(CC3CCCCC3)C(CCO)C1)CO2 (configuration not stated)	0.99%
COc1ccc(OC)c(NC(=O)CN(c2cccc(C)c2C)S(C)(=O)=O)c1	-1.37%
CCc1cc2c(=O)c(-c3ccc4c(c3)OCCCO4)coc2cc1OC(=O)N1CCOCC1	-0.64%
COc1cc(Nc2cc(N3CCN(c4ccc(F)cc4)CC3)c3noc4c3c2C(=O)c2ccccc2-4)cc(OC)c1OC	-0.64%
O=CN1CCN(CCC(=O)Nc2ccccc2)CC1	1.05%
CC1(C(=O)Nc2cccc(C(F)(F)F)c2)CC2c3ccccc3C1c1ccccc12 (configuration not stated)	0.28%
C=CCN(c1ccc(C(=O)Nc2ccc(OCc3ccccc3)cc2)cc1)S(C)(=O)=O	-0.47%
O=C(COc1ccc(S(=O)(=O)NCCc2ccccc2)cc1)NC1CC1	-1.2%
COc1cc(NC(=O)C2CC(c3ccccc3O)=NO2)c(OC)cc1Cl (configuration not stated)	0.24%
CCCCCC(=O)N/N=C(/C)c1ccc(O)cc1O	0.98%
CCOC(=O)c1sc(NC(=O)CSc2ncccn2)c(C#N)c1C	-0.62%
O=C(Cn1nnc2ccccc21)N/N=C/c1c(O)ccc2ccccc12	0.12%
CC(C)CCSc1nc2c(c(=O)n1Cc1ccco1)C1(CCCCC1)Cc1ccccc1-2	0.06%
CN1CCN(c2ccc(-c3nc4ccc(C(=O)NCc5nc6ccccc6[nH]5)cc4s3)cc2)CC1	-0.31%
COc1cccc(C(=O)Nc2sc3c(c2C(N)=O)CCCCCC3)c1	0.1%
COc1ccc(N2C(=O)C3CCCN3C2c2cccc(OC)c2)cc1 (configuration not stated)	-1.45%
CCOc1ccc(/C=C2N=C(/C=C/c3cccc(Cl)c3Cl)OC\2=O)cc1	-0.04%

SMILES	activation
CCN(CC)S(=O)(=O)c1ccc(N2CCCC2)c(NC(=O)c2ccc([N+](=O)[O-])o2)c1	0.12%
COCCN1C(=O)CC(CC(=O)NCc2nc3ccccc3[nH]2)(c2ccccc2C)C1=O (configuration not stated)	0.82%
CCc1nn(CCCN2CCN(c3cccc(Cl)c3)CC2)c(=O)n1CCOc1ccccc1	0.13%
CCOC(=O)c1sc2nc(SCC(=O)N(C)Cc3ccccc3)n(Cc3ccc4c(c3)OCO4)c(=O)c2c1C	-1.12%
COc1ccccc1C(=O)N/C(=C\c1ccc2c(c1)OCO2)C(N)=O	-0.62%
O=C(N/N=C/c1cccc(Cl)c1Cl)c1cccs1	-1.68%
Cc1ccc(NCC(=O)N/N=C\c2ccc(I)o2)cc1	-0.49%
CC1CCN(CC(=O)Nc2ccccc2Cl)CC1	0.1%
CCCOc1ccc([N+](=O)[O-])cc1C=C1C(=O)NC(=O)NC1=O	-0.34%
COc1ccc(OC)c(NC(=O)CSc2nnc3[nH]c(=O)c(C)c(C)n23)c1	-0.4%
COc1ccc(C(=O)Cc2cc3ccccc3oc2=O)c(OC)c1	-0.78%
CCc1ccc(-c2ccc(C3CCC(CC)CC3)cc2)nc1 (configuration not stated)	-0.84%
CCc1ccc(S(=O)(=O)NCCOc2cc(N3CCOCC3)ncn2)cc1	0.53%
CCOC(=O)C1=C(CC)OC(N)=C(C#N)C1c1ccc(C(F)(F)F)cc1 (configuration not stated)	-0.53%
CCC[C@@H]1NC(=O)[C@@H]2C[C@H](NCc3nc(-c4ccc(F)cc4)cs3)CN2C1=O	0.46%
CC(C)CC(C(=O)Nc1cccc([N+](=O)[O-])c1)N1C(=O)c2ccccc2C1=O (configuration not stated)	0.6%
COc1ccc(C(=O)COC(=O)C(Cc2ccccc2)NC(=O)c2ccco2)cc1 (configuration not stated)	0.8%
CCC1(c2ccc(Cl)cc2Cl)NC(=S)N(c2ccc(C)c(C)c2)N1 (configuration not stated)	0.75%
CCC(C(=O)N1CCCCC1)n1c(C)c2cnn(-c3ccccc3)c(=O)c2c1C (configuration not stated)	-0.56%

SMILES	activation
Cc1ccc2cc(C#N)c(SCCO)nc2c1	0.26%
COc1ccc(/C=C(\C#N)C(=O)Nc2cccc(S(=O)(=O)N3CCCCC3)c2)cc1	-1.24%
Cc1ccc(Nc2nc(-c3ccccn3)cs2)cc1C	-1%
CC(C)(C)NC(=O)Cc1coc2ccc3ccccc3c12	0.92%
COc1ccc(/C=C(\C#N)C(=O)Nc2ccc(F)cc2)c(OC)c1	0.7%
Cc1ccc(-n2cc(-c3ccccc3)c3c(N4CC(C)OC(C)C4)ncnc32)cc1 (configuration not stated)	0.03%
COc1cc(/C=N/N=C2/NC(=O)CS2)ccc1OC(=O)c1ccccc1C	-0.88%
O=C(CN1C(=O)S/C(=C\c2ccc(Cl)s2)C1=O)Nc1ccccc1F	-1.03%
CO[C@@H]1COC(=O)[C@@H](C)COC(=O)[C@H](C)NC(=O)C/C=C/[C@H]1C	0.63%
Cn1c2ccccc2c2nnc(SCC(=O)Nc3ccc(NC(=O)C4CC4)cc3)nc21	0.69%
Cc1nn(C)c(C)c1-c1nc2ncnc(NCCO)c2[nH]1	-0.32%
CCc1nnc2n1N(C(C)=O)C(c1ccc3c(c1)CCCC3)=C(C(C)=O)S2	0.79%
CC(C)(C)OC(=O)N1CCC[C@H](Cn2cc(C(=O)O)nn2)C1	0.63%
Cc1nc2cc(C(=O)NCc3ccc4c(c3)OCO4)ccc2n1-c1ccc(OCc2ccccc2)cc1	-1.41%
CCCCNC(=O)C1(c2ccc(OC)cc2)CCOCC1	-0.13%
CCC(=O)N(CCC(Cc1ccccc1)c1ccc2c(c1)OCO2)Cc1ccc(OC(C)C)cc1 (configuration not stated)	1.24%
CC(C)c1ccc(Nc2nccn3c(-c4cccc(CO)c4)cnc23)cc1	1.58%
Cc1ccc(S(=O)(=O)NCc2nc3nc(C)cc(C)n3n2)cc1	-1.42%
Nc1cc(=O)nc(SCC(=O)Nc2nccs2)n1-c1ccc(F)cc1	1.67%
